Compounds without any hit were thinned out: in the full panel of roughly 83,000, 20% have a hit.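 Treatment: one concentration, 48 hours, 96-well format. Scoring: percent growth, with anything below 10 considered active.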 Activity calls are given as the source filed them.
What was measured:
Assay in all cases: NCI-60 one-dose screen, 48 h (100 = growth as untreated, 0 = no growth, -100 = all killed)
Conditions in all cases: 10 µM unless noted
HCT-15 colon = tested on: HCT-15 colon
HT29 colon = tested on: HT29 colon
SNB-75 CNS = tested on: SNB-75 CNS
SNB-19 CNS = tested on: SNB-19 CNS
U251 CNS = tested on: U251 CNS
SK-MEL-5 melanoma = tested on: SK-MEL-5 melanoma
UACC-62 melanoma = tested on: UACC-62 melanoma
LOX IMVI melanoma = tested on: LOX IMVI melanoma
SK-MEL-28 melanoma = tested on: SK-MEL-28 melanoma
PC-3 prostate = tested on: PC-3 prostate

Measured: growth

COc1ccc(/C=C/C(=O)c2cccc(NS(C)(=O)=O)c2)cc1
inactive: HCT-15 colon 67.5% | HT29 colon 49.1% | SNB-75 CNS 68.6% | SNB-19 CNS 87.9% | U251 CNS 37.6% | SK-MEL-5 melanoma 90.4% | UACC-62 melanoma 76% | LOX IMVI melanoma 75% | SK-MEL-28 melanoma 110%

CC1CC=CCC1C1OCC(C)(C)CO1 (stereo not drawn)
inactive: HCT-15 colon 97.9% | HT29 colon 109% | SNB-75 CNS 90% | SNB-19 CNS 102% | U251 CNS 92.9% | PC-3 prostate 94.9% | UACC-62 melanoma 102% | LOX IMVI melanoma 69.9% | SK-MEL-28 melanoma 105%

CC(=O)Nc1ccc(C(=O)COc2ccc(/C=C3\CCc4ccccc4C3=O)cc2)cc1
inactive: HCT-15 colon 102% | HT29 colon 104% | SNB-75 CNS 116% | SNB-19 CNS 106% | U251 CNS 98.6% | PC-3 prostate 88.8% | UACC-62 melanoma 99.7% | LOX IMVI melanoma 99.9% | SK-MEL-28 melanoma 122%

FC(F)(F)c1ccc(-c2cnc(-c3nn[nH]n3)nc2NC2CCCCCC2)cc1
inactive: HCT-15 colon 38.7% [50 µM] | HT29 colon 66.8% [50 µM] | SNB-75 CNS 93.7% [50 µM] | SNB-19 CNS 41.3% [50 µM] | U251 CNS 33.8% [50 µM] | SK-MEL-5 melanoma 71% [50 µM] | UACC-62 melanoma 41.6% [50 µM] | LOX IMVI melanoma 41.6% [50 µM] | SK-MEL-28 melanoma 74.1% [50 µM]

CC(C)C[C@H](NC(=O)/C=C/Cn1ccc2ccccc2c1=O)B(O)O
inactive: HCT-15 colon 67.5% | SNB-75 CNS 50.2% | SNB-19 CNS 56.2% | U251 CNS 55.8% | PC-3 prostate 79.1% | UACC-62 melanoma 17% | SK-MEL-28 melanoma 50.8%
active: HT29 colon 8.43%

O=C(Nc1nn2c(-c3cc(C(F)(F)F)cc(C(F)(F)F)c3)nnc2s1)C1CCCC1
inactive: HCT-15 colon 13.6% | SNB-75 CNS 37.9% | SNB-19 CNS 26.6% | LOX IMVI melanoma 13.1% | SK-MEL-28 melanoma 30.4%
active: HT29 colon -28.7% | U251 CNS 4.37% | PC-3 prostate 8.85% | UACC-62 melanoma 7.5%

Cn1cnc([N+](=O)[O-])c1Sc1nc(N)nc2nc[nH]c12
inactive: HCT-15 colon 50.3% | HT29 colon 47.2% | SNB-75 CNS 31.3% | SNB-19 CNS 101% | U251 CNS 63.6% | SK-MEL-5 melanoma 79.3% | SK-MEL-28 melanoma 84.4%
active: UACC-62 melanoma 7.35% | LOX IMVI melanoma 6.74%

COP(=O)(OC)C(c1ccc(O)cc1)(c1ccc(O)cc1)c1ccc(O)cc1
inactive: HCT-15 colon 102% | HT29 colon 110% | SNB-75 CNS 112% | SNB-19 CNS 106% | U251 CNS 105% | PC-3 prostate 92.8% | UACC-62 melanoma 98.7% | LOX IMVI melanoma 103% | SK-MEL-28 melanoma 118%

O=C(CN1CCN(c2ccc(Cl)cc2)CC1)N1CCN(c2nnc(-c3ccccc3)c(-c3ccccc3)n2)CC1
inactive: HCT-15 colon 42.3% | HT29 colon 29.2% | SNB-75 CNS 65.8% | SNB-19 CNS 60% | U251 CNS 45.8% | PC-3 prostate 12.1% | UACC-62 melanoma 53% | LOX IMVI melanoma 38.5% | SK-MEL-28 melanoma 83%

O=C(CN1CCN(c2ccc(Cl)cc2)CC1)N1CCN(c2nnc(-c3ccc(Cl)cc3)c(-c3ccc(Cl)cc3)n2)CC1
inactive: HCT-15 colon 59% | HT29 colon 57.3% | SNB-75 CNS 75.6% | SNB-19 CNS 78% | U251 CNS 74.2% | SK-MEL-5 melanoma 58.2% | UACC-62 melanoma 69.9% | LOX IMVI melanoma 51.8% | SK-MEL-28 melanoma 93.6%

O=C1CSC(c2ccccc2O)N1c1nnc(Cn2ccnc2)o1 (stereo not drawn)
inactive: HCT-15 colon 28.8% | HT29 colon 86.2% | SNB-75 CNS 74.9% | SNB-19 CNS 86.3% | U251 CNS 66.6% | SK-MEL-5 melanoma 55.1% | UACC-62 melanoma 77.4% | LOX IMVI melanoma 56% | SK-MEL-28 melanoma 74.8%

COc1ccc(C(=O)COc2cccc(/C=C3\COc4ccc5ccccc5c4C3=O)c2)cc1
inactive: HCT-15 colon 88.6% | HT29 colon 60.8% | SNB-19 CNS 66.9% | U251 CNS 68.3% | PC-3 prostate 48.2% | UACC-62 melanoma 74.5% | LOX IMVI melanoma 57.6% | SK-MEL-28 melanoma 106%
active: SNB-75 CNS -6.64%

CCOC(=O)C1C(=O)NC(C(=O)OCC)(C(=O)OCC)C1CC (stereo not drawn)
inactive: HCT-15 colon 92.8% | HT29 colon 111% | SNB-75 CNS 107% | SNB-19 CNS 105% | U251 CNS 105% | SK-MEL-5 melanoma 101% | UACC-62 melanoma 98.1% | LOX IMVI melanoma 95.6% | SK-MEL-28 melanoma 123%

CC(=O)O[C@H]1CC[C@@]2(C)C(=CC[C@@H]3[C@@H]2CC[C@]2(C)C(c4cccnc4)=CC[C@@H]32)C1
inactive: HCT-15 colon 51.4% | HT29 colon 22.1% | SNB-75 CNS 51% | SNB-19 CNS 72.3% | U251 CNS 53% | SK-MEL-5 melanoma 20.9% | UACC-62 melanoma 44.1% | LOX IMVI melanoma 63.4% | SK-MEL-28 melanoma 44.4%

NS(=O)(=O)c1ccc(-n2ncc3c(SCc4ccccc4)ncnc32)cc1
inactive: HCT-15 colon 93.7% | HT29 colon 94.1% | SNB-75 CNS 102% | SNB-19 CNS 93.9% | U251 CNS 98.3% | PC-3 prostate 90.9% | UACC-62 melanoma 92.8% | LOX IMVI melanoma 92.8% | SK-MEL-28 melanoma 107%

CC1C(C)N(C(=O)CCl)c2ccccc2N1C(=O)CCl (stereo not drawn)
active: HCT-15 colon -83.4% | HT29 colon -73.5% | SNB-75 CNS -99.4% | SNB-19 CNS 8.21% | U251 CNS -93.4% | PC-3 prostate -36.6% | UACC-62 melanoma -76.8% | LOX IMVI melanoma -81.2% | SK-MEL-28 melanoma -45.9%

CCOC(=O)C(Br)=P(c1ccccc1)(c1ccccc1)c1ccccc1
inactive: HCT-15 colon 102% | HT29 colon 106% | SNB-75 CNS 118% | SNB-19 CNS 114% | U251 CNS 87.7% | SK-MEL-5 melanoma 87.6% | UACC-62 melanoma 92.8% | LOX IMVI melanoma 101% | SK-MEL-28 melanoma 107%

COc1cccc(C2=NN(C(C)=O)C(c3cc(OC)c(OC)c(OC)c3)C2)c1 (stereo not drawn)
active: HT29 colon 8.66% | SNB-75 CNS -30.1%
inactive: HCT-15 colon 31.6% | SNB-19 CNS 26.9% | U251 CNS 31.1% | SK-MEL-5 melanoma 15.7% | UACC-62 melanoma 51.7% | LOX IMVI melanoma 48.6% | SK-MEL-28 melanoma 40.9%

Oc1ccccc1/C=N/N1CCCCCC1
inactive: HCT-15 colon 93.7% | HT29 colon 97.6% | SNB-75 CNS 80.3% | SNB-19 CNS 97.1% | U251 CNS 120% | SK-MEL-5 melanoma 94.2% | UACC-62 melanoma 85.9% | LOX IMVI melanoma 96% | SK-MEL-28 melanoma 109%

FC(F)(F)c1cc(-c2nnc3n2N=C(N2CCCC2)CS3)cc(C(F)(F)F)c1
inactive: HCT-15 colon 96.9% | HT29 colon 86.2% | SNB-75 CNS 29.6% | SNB-19 CNS 65.4% | U251 CNS 37.6% | SK-MEL-5 melanoma 80.5% | UACC-62 melanoma 69.1% | LOX IMVI melanoma 84.3% | SK-MEL-28 melanoma 101%

COc1cccc(-c2nc(-c3ccc(N)cc3)co2)c1
inactive: HCT-15 colon 89.8% | HT29 colon 87.2% | SNB-75 CNS 116% | SNB-19 CNS 113% | U251 CNS 92.2% | PC-3 prostate 98.2% | LOX IMVI melanoma 97% | SK-MEL-28 melanoma 111%

O=C(Oc1ccccc1)C(Br)C(Br)c1ccccc1 (stereo not drawn)
inactive: HCT-15 colon 95.4% | HT29 colon 54.5% | SNB-75 CNS 110% | SNB-19 CNS 104% | U251 CNS 75.7% | PC-3 prostate 55.4% | LOX IMVI melanoma 82.2% | SK-MEL-28 melanoma 111%

CN(C)c1ccc(-n2nc3ccccc3n2)cc1
inactive: HCT-15 colon 108% | HT29 colon 111% | SNB-75 CNS 108% | SNB-19 CNS 98.6% | U251 CNS 95.5% | PC-3 prostate 101% | UACC-62 melanoma 81.1% | LOX IMVI melanoma 93.8% | SK-MEL-28 melanoma 126%

COC(=O)N/N=C/c1coc2ccc(Cl)cc2c1=O
inactive: HCT-15 colon 97% | HT29 colon 95.4% | SNB-75 CNS 80.5% | SNB-19 CNS 98.4% | U251 CNS 96.7% | PC-3 prostate 74% | UACC-62 melanoma 93.9% | LOX IMVI melanoma 86.7% | SK-MEL-28 melanoma 100%

COC(=O)[C@H]1[C@H]2C[C@@H]3c4[nH]c5cc(OC)ccc5c4CCN3C[C@H]2C[C@@H](OC(=O)/C=C/c2cc(OC)c(OC)c(OC)c2)[C@@H]1OC
active: HT29 colon -66.1%
inactive: HCT-15 colon 39.9% | SNB-75 CNS 47.2% | SNB-19 CNS 49.9% | U251 CNS 17.4% | PC-3 prostate 44.6% | UACC-62 melanoma 87.4% | LOX IMVI melanoma 26.8% | SK-MEL-28 melanoma 109%

Cc1cccc2nnc(-c3ccccc3)n12
inactive: HCT-15 colon 101% | HT29 colon 106% | SNB-75 CNS 107% | SNB-19 CNS 97.1% | U251 CNS 108% | PC-3 prostate 104% | UACC-62 melanoma 99.6% | LOX IMVI melanoma 99.4% | SK-MEL-28 melanoma 112%

C[C@]12CC[C@H](O)CC1=CC[C@@H]1[C@@H]2CC[C@]2(C)C(c3cccnc3)=CC[C@@H]12
inactive: HCT-15 colon 56.8% | HT29 colon 24% | SNB-75 CNS 52.4% | SNB-19 CNS 72.7% | U251 CNS 67% | SK-MEL-5 melanoma 25.9% | UACC-62 melanoma 53.2% | LOX IMVI melanoma 74.5% | SK-MEL-28 melanoma 33.8%

O=C(N/N=C/c1ccc(Cl)cc1Cl)c1ccccc1Nc1cccc(C(F)(F)F)c1
inactive: HCT-15 colon 72.5% | HT29 colon 86.7% | SNB-75 CNS 78% | SNB-19 CNS 76.1% | U251 CNS 22.4% | SK-MEL-5 melanoma 53.5% | UACC-62 melanoma 65.6% | LOX IMVI melanoma 50% | SK-MEL-28 melanoma 92.2%

COc1ccc(Oc2ccccc2NC(=O)CNC(=O)c2cccc3ccccc23)cc1
inactive: HCT-15 colon 17.2% [5 µM] | SNB-75 CNS 41.6% [5 µM] | SNB-19 CNS 51.4% [5 µM] | U251 CNS 16.9% [5 µM] | SK-MEL-5 melanoma 10.3% [5 µM] | UACC-62 melanoma 37.5% [5 µM] | LOX IMVI melanoma 22.3% [5 µM] | SK-MEL-28 melanoma 60.6% [5 µM]
active: HT29 colon 2.75% [5 µM]

From PubChem BioAssay (NCI)
